According to ChEMBL document CHEMBL1961873, “Compounds: GSK PKIS; Assays: Nanosyn kinase panel” (2012):

Experiments:
[1] = target: Sphingosine kinase 1 (Homo sapiens) (UniProt Q9NYA1); conditions: at 1 µM;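 further: mean SPHK1 inhibition value reported from the GSK PKIS kinase panel screen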
[2] = target: T1, Sphingosine kinase 2 (Homo sapiens) (UniProt Q9NRA0); conditions: at 0.1 µM
T1 sequence (whole entry): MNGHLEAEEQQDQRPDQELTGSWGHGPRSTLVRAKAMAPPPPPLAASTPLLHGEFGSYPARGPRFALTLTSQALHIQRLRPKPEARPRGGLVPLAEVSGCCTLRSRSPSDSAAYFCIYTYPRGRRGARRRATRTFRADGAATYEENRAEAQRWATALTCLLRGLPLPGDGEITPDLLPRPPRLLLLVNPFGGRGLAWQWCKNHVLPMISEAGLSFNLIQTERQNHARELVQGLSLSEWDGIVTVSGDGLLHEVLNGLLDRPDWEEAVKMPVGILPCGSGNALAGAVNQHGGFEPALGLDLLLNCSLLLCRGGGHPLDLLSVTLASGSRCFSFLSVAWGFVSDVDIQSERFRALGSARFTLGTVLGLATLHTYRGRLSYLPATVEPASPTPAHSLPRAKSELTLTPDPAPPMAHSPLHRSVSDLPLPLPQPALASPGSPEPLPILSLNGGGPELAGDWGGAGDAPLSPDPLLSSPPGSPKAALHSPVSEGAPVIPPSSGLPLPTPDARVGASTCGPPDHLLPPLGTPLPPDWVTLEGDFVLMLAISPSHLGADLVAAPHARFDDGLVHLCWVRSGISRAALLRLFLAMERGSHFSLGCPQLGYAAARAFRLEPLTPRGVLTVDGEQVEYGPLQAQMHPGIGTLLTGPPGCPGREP

[3] = target: T1, Sphingosine kinase 2 (Homo sapiens); conditions: at 1 µM
[4] = target: Casein kinase II subunit alpha (Homo sapiens) (UniProt P68400); conditions: at 0.1 µM
Sequence of Casein kinase II subunit alpha (Homo sapiens) (P68400 whole entry, looked up): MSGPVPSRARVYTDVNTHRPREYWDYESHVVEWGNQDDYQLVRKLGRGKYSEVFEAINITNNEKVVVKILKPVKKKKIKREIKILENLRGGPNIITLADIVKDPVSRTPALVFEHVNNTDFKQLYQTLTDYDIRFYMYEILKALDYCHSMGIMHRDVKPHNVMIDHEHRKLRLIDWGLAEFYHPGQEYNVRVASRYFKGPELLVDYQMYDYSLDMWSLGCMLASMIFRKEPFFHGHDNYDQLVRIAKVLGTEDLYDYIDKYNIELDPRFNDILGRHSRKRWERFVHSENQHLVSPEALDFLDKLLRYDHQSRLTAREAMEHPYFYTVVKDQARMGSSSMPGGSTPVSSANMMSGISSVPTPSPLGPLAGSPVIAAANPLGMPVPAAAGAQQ

[5] = target: Casein kinase II subunit alpha (Homo sapiens) (UniProt P68400); conditions: at 1 µM
[6] = target: T2, Inhibitor of nuclear factor kappa-B kinase subunit alpha (Homo sapiens) (UniProt O15111); conditions: at 0.1 µM
T2 sequence (whole entry): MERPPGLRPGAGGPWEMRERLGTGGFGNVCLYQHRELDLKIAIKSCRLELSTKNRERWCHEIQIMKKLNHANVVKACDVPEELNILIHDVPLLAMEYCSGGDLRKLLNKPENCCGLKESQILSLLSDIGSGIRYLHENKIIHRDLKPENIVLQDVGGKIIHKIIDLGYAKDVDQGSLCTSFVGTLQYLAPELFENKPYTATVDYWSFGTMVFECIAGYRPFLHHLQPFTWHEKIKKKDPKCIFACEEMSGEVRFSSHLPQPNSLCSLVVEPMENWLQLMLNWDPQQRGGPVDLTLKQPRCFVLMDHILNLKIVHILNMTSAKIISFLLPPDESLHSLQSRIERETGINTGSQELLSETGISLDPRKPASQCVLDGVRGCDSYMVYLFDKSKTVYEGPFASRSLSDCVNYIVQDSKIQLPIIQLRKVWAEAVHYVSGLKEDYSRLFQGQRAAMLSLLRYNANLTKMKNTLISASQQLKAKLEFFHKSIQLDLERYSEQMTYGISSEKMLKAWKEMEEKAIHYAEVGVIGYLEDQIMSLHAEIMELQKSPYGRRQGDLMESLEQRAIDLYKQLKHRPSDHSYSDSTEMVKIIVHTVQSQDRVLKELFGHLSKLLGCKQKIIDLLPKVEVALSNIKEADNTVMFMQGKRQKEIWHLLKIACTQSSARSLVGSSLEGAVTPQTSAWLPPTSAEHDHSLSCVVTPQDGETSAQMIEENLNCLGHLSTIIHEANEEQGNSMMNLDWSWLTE

[7] = target: T2, Inhibitor of nuclear factor kappa-B kinase subunit alpha (Homo sapiens); conditions: at 1 µM
[8] = target: T3, Inhibitor of nuclear factor kappa-B kinase subunit beta (Homo sapiens) (UniProt O14920); conditions: at 0.1 µM
T3 sequence (whole entry): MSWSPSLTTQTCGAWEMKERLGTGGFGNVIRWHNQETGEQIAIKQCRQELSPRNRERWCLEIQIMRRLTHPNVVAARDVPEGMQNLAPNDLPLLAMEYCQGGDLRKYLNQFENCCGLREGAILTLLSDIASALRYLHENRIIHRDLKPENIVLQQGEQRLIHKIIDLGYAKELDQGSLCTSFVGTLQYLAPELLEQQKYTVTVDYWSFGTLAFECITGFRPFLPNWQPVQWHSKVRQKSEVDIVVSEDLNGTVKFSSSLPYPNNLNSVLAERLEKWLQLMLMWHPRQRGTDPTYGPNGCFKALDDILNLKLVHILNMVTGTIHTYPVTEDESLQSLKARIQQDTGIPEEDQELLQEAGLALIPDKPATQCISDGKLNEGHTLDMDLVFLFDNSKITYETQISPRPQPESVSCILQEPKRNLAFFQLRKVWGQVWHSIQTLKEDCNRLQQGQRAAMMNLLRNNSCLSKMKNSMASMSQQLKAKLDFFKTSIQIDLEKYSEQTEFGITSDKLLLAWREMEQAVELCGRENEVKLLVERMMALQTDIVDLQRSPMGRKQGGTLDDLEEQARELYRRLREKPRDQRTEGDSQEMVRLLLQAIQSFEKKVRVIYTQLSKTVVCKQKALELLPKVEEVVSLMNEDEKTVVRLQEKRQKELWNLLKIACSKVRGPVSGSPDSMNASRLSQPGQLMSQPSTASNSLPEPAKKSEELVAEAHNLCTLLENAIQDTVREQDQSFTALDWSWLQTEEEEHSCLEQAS

[9] = target: T3, Inhibitor of nuclear factor kappa-B kinase subunit beta (Homo sapiens); conditions: at 1 µM
[10] = target: T4, Inhibitor of nuclear factor kappa-B kinase subunit epsilon (Homo sapiens) (UniProt Q14164); conditions: at 0.1 µM
T4 sequence (whole entry): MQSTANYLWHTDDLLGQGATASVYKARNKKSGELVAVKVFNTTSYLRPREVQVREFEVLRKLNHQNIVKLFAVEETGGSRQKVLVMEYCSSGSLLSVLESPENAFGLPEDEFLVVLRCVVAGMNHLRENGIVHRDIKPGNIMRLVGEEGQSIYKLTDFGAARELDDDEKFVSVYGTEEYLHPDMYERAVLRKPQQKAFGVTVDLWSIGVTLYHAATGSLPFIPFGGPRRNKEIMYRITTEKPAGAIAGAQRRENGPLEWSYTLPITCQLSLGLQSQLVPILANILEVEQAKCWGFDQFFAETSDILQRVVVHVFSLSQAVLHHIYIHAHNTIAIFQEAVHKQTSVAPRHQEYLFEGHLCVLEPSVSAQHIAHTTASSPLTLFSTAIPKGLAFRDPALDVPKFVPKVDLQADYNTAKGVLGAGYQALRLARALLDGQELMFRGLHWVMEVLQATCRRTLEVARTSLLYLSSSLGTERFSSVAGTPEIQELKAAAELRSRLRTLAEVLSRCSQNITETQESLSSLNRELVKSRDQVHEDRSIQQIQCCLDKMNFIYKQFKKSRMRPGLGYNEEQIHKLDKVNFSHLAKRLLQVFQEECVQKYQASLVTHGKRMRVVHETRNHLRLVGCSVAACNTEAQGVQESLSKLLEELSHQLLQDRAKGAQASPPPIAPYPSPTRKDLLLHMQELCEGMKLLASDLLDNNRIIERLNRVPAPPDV

[11] = target: T4, Inhibitor of nuclear factor kappa-B kinase subunit epsilon (Homo sapiens); conditions: at 1 µM
[12] = target: T5, Serine/threonine-protein kinase Nek1 (Homo sapiens) (UniProt Q96PY6); conditions: at 0.1 µM
T5 sequence (whole entry): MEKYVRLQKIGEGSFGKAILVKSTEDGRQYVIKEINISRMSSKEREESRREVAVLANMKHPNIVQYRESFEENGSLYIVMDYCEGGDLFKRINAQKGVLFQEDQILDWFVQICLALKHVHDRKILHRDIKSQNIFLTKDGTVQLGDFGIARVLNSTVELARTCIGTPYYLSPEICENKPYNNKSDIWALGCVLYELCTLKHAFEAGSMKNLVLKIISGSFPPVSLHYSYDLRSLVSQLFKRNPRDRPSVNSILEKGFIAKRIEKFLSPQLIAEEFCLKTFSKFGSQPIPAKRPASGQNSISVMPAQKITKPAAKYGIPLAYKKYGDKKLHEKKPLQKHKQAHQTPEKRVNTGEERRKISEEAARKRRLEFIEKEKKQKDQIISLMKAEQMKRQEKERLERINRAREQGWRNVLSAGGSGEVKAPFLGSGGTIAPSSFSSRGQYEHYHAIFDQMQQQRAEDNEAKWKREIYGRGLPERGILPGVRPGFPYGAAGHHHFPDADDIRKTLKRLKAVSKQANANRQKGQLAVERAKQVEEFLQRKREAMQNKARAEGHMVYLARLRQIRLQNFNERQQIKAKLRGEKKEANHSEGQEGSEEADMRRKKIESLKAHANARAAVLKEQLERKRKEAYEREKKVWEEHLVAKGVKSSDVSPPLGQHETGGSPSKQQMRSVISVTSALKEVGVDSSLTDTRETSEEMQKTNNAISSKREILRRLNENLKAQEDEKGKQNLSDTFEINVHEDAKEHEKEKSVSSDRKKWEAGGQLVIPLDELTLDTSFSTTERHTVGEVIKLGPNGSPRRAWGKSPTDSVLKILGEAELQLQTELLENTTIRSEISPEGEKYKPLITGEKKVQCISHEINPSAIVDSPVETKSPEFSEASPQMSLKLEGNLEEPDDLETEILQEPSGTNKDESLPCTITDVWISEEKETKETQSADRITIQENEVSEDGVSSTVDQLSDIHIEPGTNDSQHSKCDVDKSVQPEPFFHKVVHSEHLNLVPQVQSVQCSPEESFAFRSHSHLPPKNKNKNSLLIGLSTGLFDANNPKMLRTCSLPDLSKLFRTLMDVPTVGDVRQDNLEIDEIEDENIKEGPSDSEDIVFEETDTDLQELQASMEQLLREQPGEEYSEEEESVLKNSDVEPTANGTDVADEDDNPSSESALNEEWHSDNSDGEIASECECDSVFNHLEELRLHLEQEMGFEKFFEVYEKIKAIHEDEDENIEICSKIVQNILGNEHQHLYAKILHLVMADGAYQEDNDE

[13] = target: T5, Serine/threonine-protein kinase Nek1 (Homo sapiens); conditions: at 1 µM
[14] = target: T6, Serine/threonine-protein kinase Nek2 (Homo sapiens) (UniProt P51955); conditions: at 0.1 µM
T6 sequence (whole entry): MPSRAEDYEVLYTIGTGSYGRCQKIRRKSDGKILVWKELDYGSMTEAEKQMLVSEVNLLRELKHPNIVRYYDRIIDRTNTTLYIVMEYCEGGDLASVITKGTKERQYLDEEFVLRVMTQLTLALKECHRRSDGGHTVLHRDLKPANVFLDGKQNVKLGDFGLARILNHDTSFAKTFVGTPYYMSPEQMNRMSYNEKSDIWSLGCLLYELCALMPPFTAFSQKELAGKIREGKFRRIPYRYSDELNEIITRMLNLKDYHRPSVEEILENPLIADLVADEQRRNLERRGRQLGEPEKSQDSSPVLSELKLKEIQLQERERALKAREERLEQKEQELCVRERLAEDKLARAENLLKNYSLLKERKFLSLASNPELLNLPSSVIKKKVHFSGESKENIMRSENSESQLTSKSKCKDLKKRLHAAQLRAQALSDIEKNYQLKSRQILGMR

[15] = target: T6, Serine/threonine-protein kinase Nek2 (Homo sapiens); conditions: at 1 µM
[16] = target: Serine/threonine-protein kinase Nek6 (Homo sapiens) (UniProt Q9HC98); conditions: at 0.1 µM
Sequence of Serine/threonine-protein kinase Nek6 (Homo sapiens) (Q9HC98 whole entry): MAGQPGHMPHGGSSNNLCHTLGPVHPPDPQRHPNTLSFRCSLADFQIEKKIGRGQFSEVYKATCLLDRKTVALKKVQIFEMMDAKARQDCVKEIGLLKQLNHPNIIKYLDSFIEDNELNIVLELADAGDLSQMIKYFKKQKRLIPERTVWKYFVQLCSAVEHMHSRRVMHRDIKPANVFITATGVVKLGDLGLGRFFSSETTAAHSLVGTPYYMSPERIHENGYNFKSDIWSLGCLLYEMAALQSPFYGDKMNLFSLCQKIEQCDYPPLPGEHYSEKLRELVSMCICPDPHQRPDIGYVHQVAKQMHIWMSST

[17] = target: Serine/threonine-protein kinase Nek6 (Homo sapiens) (UniProt Q9HC98); conditions: at 1 µM
[18] = target: Serine/threonine-protein kinase Nek7 (Homo sapiens) (UniProt Q8TDX7); conditions: at 0.1 µM
Sequence of Serine/threonine-protein kinase Nek7 (Homo sapiens) (Q8TDX7 whole entry, looked up): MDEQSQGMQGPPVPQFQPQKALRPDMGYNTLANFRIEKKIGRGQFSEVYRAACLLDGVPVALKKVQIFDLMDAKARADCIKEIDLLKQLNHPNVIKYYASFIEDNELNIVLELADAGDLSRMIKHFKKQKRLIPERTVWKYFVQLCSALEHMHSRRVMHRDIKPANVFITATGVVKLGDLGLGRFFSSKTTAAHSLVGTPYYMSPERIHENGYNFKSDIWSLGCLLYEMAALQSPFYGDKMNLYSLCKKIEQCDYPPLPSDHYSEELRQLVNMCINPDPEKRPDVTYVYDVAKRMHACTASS

[19] = target: Serine/threonine-protein kinase Nek7 (Homo sapiens) (UniProt Q8TDX7); conditions: at 1 µM
[20] = target: T7, Serine/threonine-protein kinase Nek9 (Homo sapiens) (UniProt Q8TD19); conditions: at 0.1 µM;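 further: reported value is the mean percent inhibition of NEK9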
T7 sequence (whole entry): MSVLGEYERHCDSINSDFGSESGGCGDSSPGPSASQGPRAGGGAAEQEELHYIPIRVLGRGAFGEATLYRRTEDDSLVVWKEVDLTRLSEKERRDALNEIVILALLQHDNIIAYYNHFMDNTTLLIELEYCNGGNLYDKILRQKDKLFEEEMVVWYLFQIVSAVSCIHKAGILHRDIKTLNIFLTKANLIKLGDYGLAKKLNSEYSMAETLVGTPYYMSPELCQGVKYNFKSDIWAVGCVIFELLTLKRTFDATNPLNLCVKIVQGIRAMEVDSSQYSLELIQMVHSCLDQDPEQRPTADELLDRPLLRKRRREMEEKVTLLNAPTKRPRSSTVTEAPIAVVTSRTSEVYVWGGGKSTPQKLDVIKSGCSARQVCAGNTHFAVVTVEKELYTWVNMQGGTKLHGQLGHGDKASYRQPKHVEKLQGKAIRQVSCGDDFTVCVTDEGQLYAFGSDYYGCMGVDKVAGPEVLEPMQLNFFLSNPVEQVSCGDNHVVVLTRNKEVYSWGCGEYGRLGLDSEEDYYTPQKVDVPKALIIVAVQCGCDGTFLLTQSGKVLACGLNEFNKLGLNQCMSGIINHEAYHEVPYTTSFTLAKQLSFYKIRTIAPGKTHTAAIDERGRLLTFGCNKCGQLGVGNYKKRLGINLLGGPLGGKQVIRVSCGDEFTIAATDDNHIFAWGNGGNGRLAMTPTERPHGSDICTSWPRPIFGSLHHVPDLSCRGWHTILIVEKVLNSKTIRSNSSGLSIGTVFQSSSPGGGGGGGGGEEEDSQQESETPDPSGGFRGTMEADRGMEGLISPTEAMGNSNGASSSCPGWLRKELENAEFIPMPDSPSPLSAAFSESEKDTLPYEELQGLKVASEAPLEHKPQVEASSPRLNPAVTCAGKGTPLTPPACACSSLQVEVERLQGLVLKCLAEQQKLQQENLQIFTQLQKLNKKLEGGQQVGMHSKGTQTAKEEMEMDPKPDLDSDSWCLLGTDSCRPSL

Sequence of Sphingosine kinase 1 (Homo sapiens) (Q9NYA1 whole entry): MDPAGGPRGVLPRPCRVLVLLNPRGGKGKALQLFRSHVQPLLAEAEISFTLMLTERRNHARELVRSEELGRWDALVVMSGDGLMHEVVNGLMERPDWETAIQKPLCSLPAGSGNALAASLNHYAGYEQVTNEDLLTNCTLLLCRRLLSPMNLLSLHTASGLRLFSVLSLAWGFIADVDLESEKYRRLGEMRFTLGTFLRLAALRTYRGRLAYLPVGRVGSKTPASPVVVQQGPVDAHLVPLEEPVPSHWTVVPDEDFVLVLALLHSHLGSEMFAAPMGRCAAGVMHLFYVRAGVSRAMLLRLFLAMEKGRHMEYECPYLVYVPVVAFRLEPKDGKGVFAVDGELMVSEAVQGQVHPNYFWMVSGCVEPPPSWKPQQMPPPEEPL

| Structure (SMILES) | inhibition [1] | inhibition [2] | inhibition [3] | inhibition [4] | inhibition [5] | inhibition [6] | inhibition [7] | inhibition [8] | inhibition [9] | inhibition [10] | inhibition [11] | inhibition [12] | inhibition [13] | inhibition [14] | inhibition [15] | inhibition [16] | inhibition [17] | inhibition [18] | inhibition [19] | inhibition [20] |
| --- | --- | --- | --- | --- | --- | --- | --- | --- | --- | --- | --- | --- | --- | --- | --- | --- | --- | --- | --- | --- |
| COc1ccc(-c2ccc3c(NC(=O)C4CC4)n[nH]c3n2)cc1 | -0.43% | -0.3% | 1.99% | 3.46% | 8.9% | 9.58% | 7.37% | 4.51% | 4.44% | 6.37% | -8.46% | 0.44% | 2.1% | 1.84% | 1.4% | 2.4% | 3.26% | 2.52% | 1.09% | 4% |
| NC(=O)c1cc(-c2ccncc2)cc(-c2ccccc2)c1N | 1.79% | -0.11% | -1.58% | 2.36% | 2.75% |  |  | 9.18% | 27.5% | 6.3% | 14.9% | 3.64% | 3.27% | 6.42% | 6.13% | 2.63% | -0.35% | 4.53% | 3.98% | 9.48% |
